# Assay outcomes: PubChem, Milwaukee Institute for Drug Discovery
# NS3h inh CB: HCV NS3 helicase inhibitors, primary screen, biochemical, fluorescence polarization, ChemBridge library; NS3h Cy5-dT15 DNA binding; 16,000 tested, 1.6% active; inhibition, % at 100 µM; Hepatitis C virus NS3 helicase;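 active = inhibition above the average over every tested compound plus 3 SD, cut at about 40% in these data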
# Cy5 interf NS3h: Cy5 fluorescence quenchers or enhancers, artefact control for HCV NS3 helicase inhibitor project, biochemical, ChemBridge library, Cy5 readout | Cy5-dT15 DNA with NS3h, fluorescence interference; actives lie on both sides; signal over control mean, under 1 quenches | fluorescence interference ratio at 100 µM | 16,000 tested, 6% active;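 active = compound fluorescence over control fluorescence at most 0.8, a quencher, or at least a set upper limit, an enhancer; inactive = ratio between 0.8 and the set upper limit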
# An asterisk follows results filed as active. The list is not random: actives were taken first. Their share in the collection is about 6.9%.
SMILES,NS3h inh CB,Cy5 interf NS3h
O=C(CC(Nc1cccc(Cl)c1)c1ccc(F)cc1)c1ccccc1 (stereo not drawn),6,1
COc1ccc(/C=C/C(=O)N2CCC(C)CC2)cc1Br,10,0.62*
Cc1ccc(-c2ccccc2)n1-c1ccccc1C(=O)O,7,1.1
CC(NC(=O)c1cc2cc([N+](=O)[O-])ccc2oc1=O)c1ccccc1 (stereo not drawn),7,1
O=C1C(=O)N(CC2CCCO2)C(c2ccc(F)cc2)C1=C(O)c1ccccc1 (stereo not drawn),-12,1
O=C(Nc1ncc(Cc2cc(Cl)ccc2Cl)s1)c1ccccc1Br,6,1
CC(=O)N1CCN(c2ccc(NC(=O)c3ccccc3Br)cc2)CC1,24,0.94
Cc1ccc(C(=O)Nc2ccccc2)cc1[N+](=O)[O-],10,0.63*
CCCN(CCC)C(=O)c1ccccc1NC(=O)c1ccccc1Cl,-12,1
O=C(NCCO)C(=O)Nc1ccc(F)cc1,-14,0.97
O=C(NC(=S)Nc1cccc(NC(=O)c2ccccc2Cl)c1)c1ccco1,44*,0.87
C=CCOC(=O)C1=C(C)NC(C)=C(C(=O)OCC=C)C1c1ccc(N(C)C)cc1,13,0.94
COc1cc(/C=C2/SC(=S)N(CC(=O)Nc3ccccn3)C2=O)cc(OC)c1OC,3,0.99
O=C(NC(NC(=S)Nc1ccccc1[N+](=O)[O-])C(Cl)(Cl)Cl)c1ccco1 (stereo not drawn),12,0.7*
O=c1c2cc3c(=O)n(-c4ccc(S)cc4)c(=O)c3cc2c(=O)n1-c1ccc(S)cc1,4,0.7*
COc1cc(NC(=O)c2cccc([N+](=O)[O-])c2)ccc1NC(=O)c1ccco1,-15,0.73*
COc1ccc(C(=O)/C=C/C=C(Cl)Cl)cc1,6,0.95
O=C(COc1ccc2c(c1)oc(=O)c1ccccc12)OCc1ccccc1,-1,0.94
O=C(COc1ccc2ccccc2c1)Nc1cc([N+](=O)[O-])ccc1F,-1,1
CCOc1ccccc1NC(=O)c1c(NC(=O)C(C)(C)C)sc2c1CCCCC2,0,1.1
O=C(O)CSc1nc2ccccc2c(=O)n1-c1ccccc1,0,1
CC1=C(C(=O)Nc2ccccc2)C(c2ccc(Br)cc2)NC(=O)N1 (stereo not drawn),-6,0.94
C=CCOc1c(I)cc(C=C2C(=O)NC(=S)NC2=O)cc1OCC,22,0.71*
Cc1ccc(S(=O)(=O)N2CCN(Cc3ccccc3)CC2)cc1[N+](=O)[O-],2,0.98
O=C(Nc1ccc2c(c1)C(=O)N(c1ccccc1)C2=O)c1ccc2c(c1)C(=O)N(c1ccccc1)C2=O,-7,1
SMILES,NS3h inh CB,Cy5 interf NS3h
CC(=O)C1C(=O)c2c(cccc2[N+](=O)[O-])C1=Nc1ccc(N=Cc2cc(Br)ccc2O)cc1 (stereo not drawn),7,1
CCOc1ccc(N2C(=O)NC(=O)/C(=C\c3ccc([N+](=O)[O-])cc3)C2=O)cc1,11,0.92
Cc1ccc(S(=O)(=O)N2CCN(S(=O)(=O)c3ccc(C)cc3)C2c2ccc(N(C)C)cc2)cc1,14,0.94
Cc1ccc(N=Cc2ccc([N+](=O)[O-])s2)c(C)c1,29,0.8*
CCc1ccc(NC(=O)C(=O)NCCN2CCN(C(=O)C(c3ccccc3)c3ccccc3)CC2)cc1,11,0.96
CCNC(=S)NCCc1ccc(S(N)(=O)=O)cc1,0,1
COc1cc(C=O)cc(Br)c1OCc1ccccc1Cl,8,1
O=C1OC2C=CC(Br)=CC2=CC1C(=O)N1CCSC1c1ccccc1Cl (stereo not drawn),21,0.73*
CCOc1ccc(NC(=O)/C(=C/c2ccccc2)c2ccccc2)cc1,15,0.67*
COc1ccc(CNS(=O)(=O)c2ccc(NC(C)=O)cc2)cc1,-1,0.98
CC1=NN(c2ccc(S(N)(=O)=O)cc2)C(=O)/C1=C\c1ccc(-c2ccc(Cl)c(C(=O)OC(C)C)c2)o1,5,0.95
CN1CCN(c2ccc(/C=C3\NC(=S)NC3=O)cc2[N+](=O)[O-])CC1,1,0.61*
Cc1ccc(C)n1-c1ccc(Br)cc1C(=O)O,49*,1.1
O=C(Nc1ccc(F)c([N+](=O)[O-])c1)C(c1ccccc1)c1ccccc1,8,1
Cn1ccnc1SCC(=O)Nc1cccc(C(F)(F)F)c1,10,0.76*
Cc1onc(-c2c(Cl)cccc2Cl)c1C(=O)Nc1ccc(Cl)cc1Cl,9,1
CCC(=O)Nc1cccc2c1C(=O)c1ccccc1C2=O,11,1.1
COc1cc(Br)cc(/C=C2\C(=O)NN(c3ccccc3)C2=O)c1O,45*,0.82
Cc1ccc2ncnc(Nc3ccc(I)cc3)c2c1,14,1.1
Cc1ccc(C(=O)CSc2nc3ccccc3c(=O)n2-c2ccccc2)cc1,22,1
Cc1cccc(NC(=O)C(=O)NCCc2ccc(Cl)cc2)c1,-2,0.99
CC(C)CCNC(=O)c1cccc([N+](=O)[O-])c1,17,1
CCc1ccccc1N(CC(=O)Nc1ccc(C)c(C)c1)S(C)(=O)=O,17,0.98
O=C1NC(=O)N(c2cccc(Br)c2)C(=O)/C1=C/c1ccc(O)c(Cl)c1,25,1
Cc1ccsc1/C=C1\SC(=N)N(c2ccc3c(c2)OCO3)C1=O,49*,1.5*
SMILES,NS3h inh CB,Cy5 interf NS3h
CN1C(=O)C(=Cc2ccc(O)c([N+](=O)[O-])c2)C(=O)N(C)C1=O,11,1.1
COc1cc(C=O)ccc1OC(=O)c1cc(OC)c(OC)c(OC)c1,0,0.67*
O=C(Nc1ccc(Cl)cc1Cl)c1nn2c(c1Cl)NC(c1ccc(Cl)cc1)CC2C(F)(F)F (stereo not drawn),-4,0.92
O=C(O)CSCc1cccc([N+](=O)[O-])c1,5,0.7*
O=C(NC(c1ccccc1)c1ccccc1)C1CC1c1ccccc1 (stereo not drawn),14,0.68*
Nc1nonc1C(=O)NCCNC(=O)c1cccc(Br)c1,14,0.71*
O=C(O)c1ccc(Nc2nc(-c3ccc(Br)cc3)cs2)cc1,6,0.99
COc1ccc(C(=O)c2c(C)oc3c2cc(O)c2ccccc23)cc1,19,0.99
CCOc1cccc(C(=O)Nc2nc3ccc(C)cc3s2)c1,0,0.69*
COc1ccc(N(CC(=O)N2CCOCC2)S(=O)(=O)c2ccc(C)cc2)c(OC)c1,10,0.98
Cc1cccc(N2C(=O)NC(=O)/C(=C\c3ccc(OCc4cccc(C(=O)O)c4)cc3)C2=O)c1,16,1.3*
CC(C)CCNC(=O)C(=O)NCc1ccc(Cl)cc1,9,1.1
COc1ccc(/C=C2N=C(/C=C/c3ccccc3)OC/2=O)cc1,15,0.72*
O=C(Nc1ccc(F)cc1)/C(=C\c1cccs1)NC(=O)c1ccccc1,2,1
COc1cc([N+](=O)[O-])ccc1-c1ccc(/C=C2\C(=O)NC(=S)N(c3ccc(Cl)cc3)C2=O)o1,17,1
CCOC(=O)C1=C(C)NC2=C(C(=O)CCC2)C1c1ccc(I)cc1 (stereo not drawn),12,0.94
O=C(/C=C/c1ccco1)Nc1ccc(NC(=O)c2ccc(Cl)cc2Cl)cc1,8,1
COc1ccc(C(O)(CNCc2ccccc2)c2ccc(Br)cc2)cc1 (stereo not drawn),16,0.73*
COc1ccc(-n2cnc3cc(Nc4nnc(C)c5ccccc45)ccc32)cc1,5,0.74*
Clc1ccccc1Cc1noc(-c2ccc(Br)cc2)n1,-2,1.1
CCOC(=O)C(=CNc1cccc(C(=O)O)c1)C(=O)OCC,-4,1.1
